Reference: PubChem BioAssay (NCI)
Compounds without any hit were thinned out: in the full panel of roughly 83,000, 20% have a hit.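 Each cell line was grown in a 96-well plate and treated with one concentration of compound for 48 hours. Values below 10 were considered active.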 Calls of active or inactive are those of the source.

Experiments:
Experiment in all cases: NCI-60 one-dose screen, 48 h (100 = growth as untreated, 0 = no growth, -100 = all killed)
Details in all cases: 10 µM unless noted
DU-145 prostate = tested on: DU-145 prostate
MALME-3M melanoma = tested on: MALME-3M melanoma
MDA-MB-231 breast = tested on: MDA-MB-231 breast
SF-268 CNS = tested on: SF-268 CNS
SF-295 CNS = tested on: SF-295 CNS
SF-539 CNS = tested on: SF-539 CNS
M14 melanoma = tested on: M14 melanoma
HCT-15 colon = tested on: HCT-15 colon
HT29 colon = tested on: HT29 colon
SNB-75 CNS = tested on: SNB-75 CNS
SNB-19 CNS = tested on: SNB-19 CNS
U251 CNS = tested on: U251 CNS
PC-3 prostate = tested on: PC-3 prostate
SK-MEL-5 melanoma = tested on: SK-MEL-5 melanoma
UACC-62 melanoma = tested on: UACC-62 melanoma
LOX IMVI melanoma = tested on: LOX IMVI melanoma
SK-MEL-28 melanoma = tested on: SK-MEL-28 melanoma
RXF 393 renal = tested on: RXF 393 renal
K-562 leukemia = tested on: K-562 leukemia
UACC-257 melanoma = tested on: UACC-257 melanoma

Measured: growth

Clc1ccc2c(c1)C(Br)c1cc(Cl)cc(Cl)c1-2 (configuration not stated)
active: LOX IMVI melanoma 4.27%
inactive: DU-145 prostate 109% | MALME-3M melanoma 45.1% | MDA-MB-231 breast 75.6% | SF-268 CNS 98.3% | SF-295 CNS 101% | SF-539 CNS 81.6% | M14 melanoma 34.8% | HCT-15 colon 78.1% | HT29 colon 111% | SNB-75 CNS 73.5% | SNB-19 CNS 90.9% | U251 CNS 79.5% | PC-3 prostate 82.6% | SK-MEL-5 melanoma 51.2% | UACC-62 melanoma 66.1% | SK-MEL-28 melanoma 112%

Cn1c(N2N=C(c3ccc(Cl)cc3)CC2c2ccccc2)nc(-c2ccccc2)c(C#N)c1=O (configuration not stated)
inactive: DU-145 prostate 89.4% | MALME-3M melanoma 97.6% | MDA-MB-231 breast 58.6% | RXF 393 renal 96.4% | SF-268 CNS 57.9% | SF-295 CNS 85.4% | SF-539 CNS 103% | HCT-15 colon 80% | HT29 colon 79.3% | SNB-75 CNS 91.4% | SNB-19 CNS 88.8% | PC-3 prostate 49.7% | SK-MEL-5 melanoma 54.7% | UACC-62 melanoma 58.9% | LOX IMVI melanoma 70.9% | SK-MEL-28 melanoma 94.5%

CCN(CC)c1ccc(/C=C/C(=O)c2cccc(NS(C)(=O)=O)c2)cc1
inactive: DU-145 prostate 49.6% | MALME-3M melanoma 76.2% | MDA-MB-231 breast 43% | SF-268 CNS 61.5% | SF-295 CNS 47.5% | SF-539 CNS 40.6% | M14 melanoma 32.1% | HCT-15 colon 27.8% | SNB-75 CNS 48.4% | SNB-19 CNS 74.6% | U251 CNS 41.6% | SK-MEL-5 melanoma 39.6% | UACC-62 melanoma 36.1% | LOX IMVI melanoma 15% | SK-MEL-28 melanoma 72.5%
active: HT29 colon 5.36%

Cc1cccc2nnc(-c3ccccc3)n12
inactive: DU-145 prostate 124% | K-562 leukemia 100% | MDA-MB-231 breast 94.5% | RXF 393 renal 117% | SF-268 CNS 111% | SF-295 CNS 109% | SF-539 CNS 108% | UACC-257 melanoma 105% | M14 melanoma 102% | HT29 colon 106% | SNB-75 CNS 107% | SNB-19 CNS 97.1% | U251 CNS 108% | PC-3 prostate 104% | SK-MEL-5 melanoma 110% | UACC-62 melanoma 99.6% | LOX IMVI melanoma 99.4% | SK-MEL-28 melanoma 112%

COc1ccc(/C=C/C(=O)c2cccc(NS(C)(=O)=O)c2)cc1
inactive: DU-145 prostate 42.6% | MALME-3M melanoma 112% | MDA-MB-231 breast 80.5% | SF-268 CNS 82% | SF-295 CNS 92.1% | SF-539 CNS 94.7% | M14 melanoma 97.3% | HCT-15 colon 67.5% | HT29 colon 49.1% | SNB-75 CNS 68.6% | SNB-19 CNS 87.9% | U251 CNS 37.6% | SK-MEL-5 melanoma 90.4% | UACC-62 melanoma 76% | LOX IMVI melanoma 75% | SK-MEL-28 melanoma 110%

Cc1ccc(-c2c3c(N)c4c(nc3nc3c2c(C)nn3-c2ccccc2)CCC4)cc1
inactive: DU-145 prostate 106% | MALME-3M melanoma 91.5% | MDA-MB-231 breast 37.4% | SF-268 CNS 108% | SF-295 CNS 98.5% | SF-539 CNS 72.7% | M14 melanoma 88% | HCT-15 colon 15% | SNB-75 CNS 105% | SNB-19 CNS 99.4% | PC-3 prostate 91.1% | SK-MEL-5 melanoma 90.4% | UACC-62 melanoma 99.8% | SK-MEL-28 melanoma 70.2%
active: HT29 colon 3.96% | LOX IMVI melanoma -31%

COc1ccc(OC)c2c1CCC1(C2)NC(=O)NC1=O (configuration not stated)
inactive: K-562 leukemia 105% | MALME-3M melanoma 96.5% | MDA-MB-231 breast 98.8% | RXF 393 renal 108% | SF-268 CNS 133% | SF-295 CNS 113% | SF-539 CNS 95.1% | M14 melanoma 105% | HCT-15 colon 93.6% | HT29 colon 104% | SNB-75 CNS 86.2% | SNB-19 CNS 98.8% | PC-3 prostate 94.8% | SK-MEL-5 melanoma 101% | UACC-62 melanoma 103% | LOX IMVI melanoma 100% | SK-MEL-28 melanoma 106%

c1ccc(N2c3nc4ccccc4cc3Sc3cc4ccccc4nc32)nc1
inactive: K-562 leukemia 85.7% | MDA-MB-231 breast 68.4% | SF-268 CNS 80.8% | SF-295 CNS 96.1% | SF-539 CNS 111% | UACC-257 melanoma 87.8% | M14 melanoma 109% | HCT-15 colon 95.6% | HT29 colon 104% | SNB-75 CNS 109% | SNB-19 CNS 97.8% | U251 CNS 85.7% | PC-3 prostate 72.5% | SK-MEL-5 melanoma 91.3% | UACC-62 melanoma 78.4% | LOX IMVI melanoma 84.1% | SK-MEL-28 melanoma 115%

O=C(COc1cccc(/C=C2\Oc3ccc4ccccc4c3C2=O)c1)c1ccc(Cl)cc1
inactive: K-562 leukemia 122% | MALME-3M melanoma 69.4% | MDA-MB-231 breast 84.7% | SF-268 CNS 88.8% | SF-295 CNS 104% | SF-539 CNS 68.2% | UACC-257 melanoma 95.6% | M14 melanoma 83.6% | HCT-15 colon 72.4% | HT29 colon 103% | SNB-75 CNS 90.5% | SNB-19 CNS 92% | U251 CNS 61.5% | PC-3 prostate 77.5% | SK-MEL-5 melanoma 89.3% | UACC-62 melanoma 82.8% | LOX IMVI melanoma 10.6% | SK-MEL-28 melanoma 113%

COc1cc2c(cc1OC)C(=O)/C(=C/c1cccc(OCC(=O)c3ccccc3)c1)C2
inactive: K-562 leukemia 43.8% | MALME-3M melanoma 145% | MDA-MB-231 breast 97.9% | SF-268 CNS 94.9% | SF-295 CNS 104% | SF-539 CNS 78.2% | UACC-257 melanoma 95.4% | M14 melanoma 96.3% | HCT-15 colon 83.4% | HT29 colon 42.1% | SNB-75 CNS 85.2% | SNB-19 CNS 93.3% | U251 CNS 74.2% | PC-3 prostate 62% | SK-MEL-5 melanoma 67.6% | UACC-62 melanoma 68.1% | LOX IMVI melanoma 72.3% | SK-MEL-28 melanoma 107%

C=C(CN1CCc2c([nH]c3ccccc23)C1)c1ccc(C(=O)Nc2ccon2)cc1
inactive: K-562 leukemia 44.2% | MALME-3M melanoma 129% | MDA-MB-231 breast 78.6% | SF-268 CNS 97.1% | SF-295 CNS 114% | SF-539 CNS 90% | UACC-257 melanoma 97.3% | M14 melanoma 95.6% | HCT-15 colon 104% | HT29 colon 99.2% | SNB-75 CNS 96.6% | SNB-19 CNS 74.4% | U251 CNS 92% | PC-3 prostate 73.8% | SK-MEL-5 melanoma 88% | UACC-62 melanoma 80% | LOX IMVI melanoma 83.8% | SK-MEL-28 melanoma 97.8%

CC(=O)c1ccccc1NC(=O)C(C)(c1ccccc1)c1ccccc1
active: SK-MEL-5 melanoma 6.19%
inactive: K-562 leukemia 72.5% | MALME-3M melanoma 83% | MDA-MB-231 breast 88.8% | SF-268 CNS 92.6% | SF-295 CNS 86.1% | SF-539 CNS 105% | UACC-257 melanoma 85.9% | M14 melanoma 99.9% | HCT-15 colon 104% | HT29 colon 91.1% | SNB-75 CNS 81.1% | SNB-19 CNS 97.1% | U251 CNS 91.6% | PC-3 prostate 66.8% | UACC-62 melanoma 70.9% | LOX IMVI melanoma 81.8% | SK-MEL-28 melanoma 111%

COc1ccc(Cl)cc1Nc1nc(C(F)(F)F)ccc1C(=O)N/N=C/c1c(Cl)cccc1Cl
inactive: K-562 leukemia 33.8% | MALME-3M melanoma 69.3% | MDA-MB-231 breast 46.3% | SF-268 CNS 65% | SF-295 CNS 13.8% | SF-539 CNS 20.6% | UACC-257 melanoma 60.9% | M14 melanoma 71.3% | HCT-15 colon 30.6% | HT29 colon 52.1% | SNB-75 CNS 63.5% | SNB-19 CNS 55.5% | U251 CNS 29.1% | PC-3 prostate 48.5% | SK-MEL-5 melanoma 13.4% | UACC-62 melanoma 52.9% | LOX IMVI melanoma 32.3% | SK-MEL-28 melanoma 62.2%

O=C(COc1ccc(/C=C2\Oc3ccc4ccccc4c3C2=O)cc1)c1ccc([N+](=O)[O-])cc1
inactive: K-562 leukemia 79.4% | MALME-3M melanoma 85.8% | MDA-MB-231 breast 94.9% | SF-268 CNS 96.9% | SF-295 CNS 105% | SF-539 CNS 65.6% | UACC-257 melanoma 94% | M14 melanoma 92.8% | HCT-15 colon 88.4% | HT29 colon 109% | SNB-75 CNS 91.3% | SNB-19 CNS 94.6% | U251 CNS 94.4% | PC-3 prostate 86.8% | SK-MEL-5 melanoma 92.3% | UACC-62 melanoma 91.7% | LOX IMVI melanoma 35.5% | SK-MEL-28 melanoma 106%

Cc1ccc(-c2cc(-c3ccccc3)n(-c3ccccc3)n2)cc1
inactive: K-562 leukemia 81.2% | MALME-3M melanoma 87.6% | MDA-MB-231 breast 112% | SF-268 CNS 98.3% | SF-295 CNS 156% | SF-539 CNS 115% | UACC-257 melanoma 98.1% | M14 melanoma 110% | HCT-15 colon 106% | HT29 colon 96.7% | SNB-75 CNS 99.4% | SNB-19 CNS 95.4% | U251 CNS 97.7% | PC-3 prostate 99.6% | SK-MEL-5 melanoma 106% | UACC-62 melanoma 88.2% | LOX IMVI melanoma 99% | SK-MEL-28 melanoma 98.2%

COc1ccc(CNC(=O)c2c(C)n([O-])c3ccccc3[n+]2=O)cc1
inactive: K-562 leukemia 94.9% | MALME-3M melanoma 153% | MDA-MB-231 breast 103% | SF-268 CNS 99.7% | SF-295 CNS 111% | SF-539 CNS 112% | UACC-257 melanoma 90.4% | M14 melanoma 104% | HCT-15 colon 103% | HT29 colon 102% | SNB-75 CNS 79.9% | SNB-19 CNS 97.7% | U251 CNS 97.3% | PC-3 prostate 86.3% | SK-MEL-5 melanoma 76.6% | UACC-62 melanoma 96.8% | LOX IMVI melanoma 96.8% | SK-MEL-28 melanoma 104%
